This note sets out measurements from PubChem BioAssay (NCATS).

A short description of assay [1]: S16 Schwann cell PMP22 intronic element firefly luciferase assay (AID 624032). Also: nearly all actives have a fitted effect of over 30% in size. Also: potency is read from the fitted curve at half-maximal effect. Put shortly:
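Luciferase reporter of PMP22 intronic-element expression in stably transfected S16 rat Schwann cells, read by ONE-Glo luminescence after 24 h compound exposure at 37 C. Activity scaled between DMSO (0%) and positive-control PTC124; concentration-effect curves quality-classified.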

A further assay relates to ATS189. Put plainly: qHTS profiling for inhibitors of Plasmodium falciparum proliferation (AID 504749). Also: nearly all actives have a fitted effect of over 60% in size. Also: potency is read from the fitted curve at half-maximal effect. The settings on record: P. falciparum in erythrocytes, SYBR Green DNA, 72 h; series mostly up to 28.7 µM. Put shortly:
(§1)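 Three-day growth assay of blood-stage parasites in erythrocytes (0.3% parasitemia, 2.5% hematocrit) at 37 C, 5% CO2, quantified by SYBR Green DNA staining after overnight detergent lysis.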
In general terms: In qHTS, concentration-response curves come from the screen itself.

The next assay has as its system C2A. The assay is described as above. As to conditions: P. falciparum in erythrocytes, SYBR Green DNA, 72 h; series mostly up to 28.7 µM. Put shortly:
as §1

The next assay deals with CP185. The description is as above. As to conditions: P. falciparum in erythrocytes, SYBR Green DNA, 72 h; series mostly up to 28.7 µM. Put shortly:
as §1

The subject of another assay is CP191. The description is as above. As to conditions: P. falciparum in erythrocytes, SYBR Green DNA, 72 h; series mostly up to 28.7 µM. Put shortly: as §1
A further assay relates to CP203. The assay is described as above. The settings on record: P. falciparum in erythrocytes, SYBR Green DNA, 72 h; series mostly up to 28.7 µM. Put shortly: as §1
Another assay deals with CP215. Described as above. As to conditions: P. falciparum in erythrocytes, SYBR Green DNA, 72 h; series mostly up to 28.7 µM. Put shortly:
as §1

For the next assay, the system named is CP237. The description is as above. The settings on record: P. falciparum in erythrocytes, SYBR Green DNA, 72 h; series mostly up to 28.7 µM. Put shortly:
as §1

For another assay, the system named is CP238. The assay is described as above. The settings on record: P. falciparum in erythrocytes, SYBR Green DNA, 72 h; series mostly up to 28.7 µM. Put shortly: as §1
The subject of the next assay is CP250. Described as above. The settings on record: P. falciparum in erythrocytes, SYBR Green DNA, 72 h; series mostly up to 28.7 µM. Put shortly:
as §1

For another assay, the system named is CP266. Described as above. The settings on record: P. falciparum in erythrocytes, SYBR Green DNA, 72 h; series mostly up to 28.7 µM. Put shortly:
as §1

In the next assay the test system is CP286. The description is as above. The settings on record: P. falciparum in erythrocytes, SYBR Green DNA, 72 h; series mostly up to 28.7 µM. Put shortly: as §1
The subject of the next assay is CP305. The assay is described as above. As to conditions: P. falciparum in erythrocytes, SYBR Green DNA, 72 h; series mostly up to 28.7 µM. Put shortly: as §1
In the next assay the test system is DIV30. The description is as above. The settings on record: P. falciparum in erythrocytes, SYBR Green DNA, 72 h; series mostly up to 28.7 µM. Put shortly:
as §1

In a further assay the test system is Dd2. The assay is described as above. As to conditions: P. falciparum in erythrocytes, SYBR Green DNA, 72 h; series mostly up to 28.7 µM. Put shortly:
as §1

The subject of the next assay is ECU. Described as above. The settings on record: P. falciparum in erythrocytes, SYBR Green DNA, 72 h; series mostly up to 28.7 µM. Put shortly:
as §1

The subject of another assay is ICS. The assay is described as above. As to conditions: P. falciparum in erythrocytes, SYBR Green DNA, 72 h; series mostly up to 28.7 µM. Put shortly: as §1
A further assay has as its system PC15. Described as above. The settings on record: P. falciparum in erythrocytes, SYBR Green DNA, 72 h; series mostly up to 28.7 µM. Put shortly: as §1
The subject of the next assay is CP297. The description is as above. As to conditions: P. falciparum in erythrocytes, SYBR Green DNA, 72 h; series mostly up to 28.7 µM. Put shortly:
as §1

The target of assay [2] is Mitogen-activated protein kinase 10 (Mus musculus) (UniProt Q61831). Kind of assay: JNK3 AlphaScreen Assay (AID 530; active = well fitted curve in either direction with a large enough effect, not every such curve was filed as active;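 also: kinase came from lysate of stimulated human HepG2 cells; signal reports phosphorylation of biotinylated GST-cJun 1-79 at Ser73 with 10 µM ATP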). Put shortly: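 Room-temperature AlphaScreen kinase assay; pre-activated HepG2 lysate as JNK3 source, biotin-GST-cJun(1-79) substrate, 10 uM ATP, compound 15 min preincubation.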
A general note: In Alpha technology, singlet oxygen from a donor bead excites a nearby acceptor bead.

Structures are written as SMILES. Inconclusive results are not listed. The source made the active and inactive calls. Unless noted, calls follow the shape of the dose curve; as a rule, active = well fitted curve in the direction sought with a large enough effect; inconclusive = small, poorly fitted or top-dose-only effect, or another doubt; inactive = no such curve, though single readings can be large; an effect the other way counts as inactive or inconclusive.

As for `C#C[C@]1(O)CC[C@H]2[C@@H]3CCC4=CC(=O)CCC4(C)[C@H]3CCC21C` (stereo partly drawn), the Potency entry (in [1]; in the assay on ATS189; with C2A; in the assay with CP185; with CP191; in the assay with CP203) was “inactive” each time. The Potency entry in the assay with CP215, in the assay on CP237, in the assay on CP238, in the assay with CP250, in the assay on CP266 and in the assay with CP286 was “inactive” in each case. The Potency result in the assay on CP305, with DIV30, in the assay on Dd2, in the assay with ECU, with ICS and in the assay on PC15 was “inactive” in each case.

With `CCC(=O)OC1(c2ccccc2)CCN(C)CC1C` (stereo not drawn), the Potency entry (in [1]; in the assay with C2A; in the assay on CP191; with CP215; in the assay with CP266; with DIV30) was “inactive” each time. Besides, the Potency entry with ECU, in the assay on ICS and in the assay on PC15 was “inactive” in each case. In addition, the Potency is 3.98 µM (active) in the assay on CP237, 12.6 µM (active) in the assay on CP286, 12 µM (active) in the assay with CP297 and 5.62 µM (active) in the assay with Dd2.

Take `CC1CC[C@@]2(NC1)OC1CC3C4CC[C@@H]5CC(O)CC[C@@]5(C)C4CC[C@]3(C)C1C2C` (stereo partly drawn): the Potency entry (in assay [1]; with ATS189; with C2A; in the assay on CP185; in the assay on CP191; in the assay with CP203) was “inactive” in each case. Also, the Potency entry in the assay with CP215, in the assay with CP237, with CP238, with CP250, with CP266 and with CP286 was “inactive” throughout. In addition, the Potency result in the assay on CP297, in the assay with CP305 and in the assay on PC15 was “inactive” each time. Moreover, the Potency in the assay with ECU was 12.6 µM (active); with ICS, 10 µM (active).

Take `C=CC[C@]1(O)CCC2C3CCC4=CCCCC4C3CCC21C` (stereo partly drawn): in assay [1], the Potency was 22.8 µM (active). Moreover, the Potency entry in the assay on ATS189, with C2A, in the assay on CP185, in the assay on CP191, in the assay with CP203 and in the assay on CP215 was “inactive” each time. Besides, the Potency entry in the assay with CP237, in the assay on CP238, in the assay with CP250, in the assay on CP286, in the assay with CP297 and in the assay on CP305 was “inactive” each time. Moreover, the Potency entry in the assay on DIV30 and in the assay with ECU was “inactive” each time.

With `CN(C)C1C(=O)C(C(N)=O)C(=O)C2(O)C(=O)C3C(=O)c4c(O)cccc4C(C)(O)C3C(O)C12` (stereo not drawn), the Potency result (in assay [1]; in the assay on ATS189; in the assay on C2A; in the assay with CP185; in the assay with CP191; in the assay on CP203) was “inactive” in each case. The Potency entry in the assay on CP215, in the assay with CP238, in the assay on CP250, with CP297, in the assay with CP305 and in the assay on ECU was “inactive” in each case. The Potency result in the assay on PC15 is “inactive”. Besides, the figures for the Potency in the assay on Dd2 and with ICS were 3.55 µM (active) and 2.82 µM (active), respectively.

For `C[C@]12CC[C@H]3[C@@H](CC[C@@]45O[C@@H]4C(=O)C(C#N)C[C@]35C)[C@@H]1CC[C@@H]2O` (stereo partly drawn), the Potency entry (in assay [1]; in the assay on CP203; in the assay with CP215; in the assay on CP237; in the assay on CP238; in the assay on CP266) was “inactive” in each case. Moreover, the Potency entry in the assay on CP286, in the assay with CP297, in the assay with CP305, in the assay on DIV30, with Dd2 and in the assay on PC15 was “inactive” each time.

Take `CC(C)CCC(=O)OC1CCC2C3CCC4=CC(=O)CC[C@]4(C)C3CC[C@]12C` (stereo partly drawn): the Potency with ATS189 was 8.91 µM (active); in the assay on CP185, 10 µM (active); in the assay with CP191, 6.31 µM (active); in the assay with CP237, 11.2 µM (active); with CP250, 10 µM (active); in the assay on CP286, 4.47 µM (active). For the same compound, the Potency in the assay on ECU was 10 µM (active); with ICS it was 7.94 µM (active). Also, the Potency entry in the assay on CP203, in the assay with CP215, in the assay on CP266, with CP297, with CP305 and with DIV30 was “inactive” each time.

As for `CC(=O)[C@H]1CC[C@H]2C3CC[C@H]4C[C@H](O)CC[C@]4(C)C3CC[C@]12C` (stereo partly drawn), the Potency entry (in assay [1]; in the assay on ATS189; in the assay on C2A; in the assay with CP185; in the assay on CP191; with CP203) was “inactive” each time. For the same compound, the Potency entry in the assay on CP215, in the assay on CP237, with CP238, with CP250, in the assay with CP266 and in the assay on CP286 was “inactive” each time. In addition, the Potency entry in the assay on CP297, with CP305, in the assay on DIV30, in the assay with Dd2, in the assay with ECU and with ICS was “inactive” in each case. Further, the Potency result with PC15 was “inactive”.

`CC(C)=CC1C(C(=O)OCc2coc(Cc3ccccc3)c2)C1(C)C` (stereo not drawn): the Potency entry (in assay [1]; in the assay on ATS189; in the assay with C2A; with CP185; in the assay on CP203; in the assay on CP215) was “inactive” throughout. The Potency result in the assay with CP237, with CP238, in the assay on CP250, in the assay on CP266, in the assay with CP286 and with CP297 was “inactive” each time. The Potency result with CP305, in the assay on DIV30, in the assay with Dd2, with ECU and in the assay with PC15 was “inactive” each time.

Consider `CNC1=CN(O)C(c2ccccc2)=c2cc(Cl)ccc2=N1`, for which, in [1], the Potency entry was “inactive”.

For the compound `C[C@@]1([C@@H](NP(=O)(c2ccccc2)c2ccccc2)c2ccccc2)C[C@H]1CCO`, the compound was classed as inactive in [2].

On to `CNC(=O)[C@H]1C[C@@H]1[C@H](NP(=O)(c1ccccc1)c1ccccc1)c1ccccc1`, for which the compound was classed as inactive in [2].

On to `CC1N(P(=O)(c2ccccc2)c2ccccc2)CC(O)(c2ccccc2)CC12CC2` (stereo not drawn), for which, in assay [2], the compound was called inactive.

For `O=C(Oc1ccc([N+](=O)[O-])cc1)N1CCC(N2CCCCC2)CC1`, in assay [2], the call was inactive.

As to `COc1cc2c(cc1OC)[C@]13CCN4CC5=CCO[C@@H]6CC(=O)N2[C@@H]1[C@H]6[C@@H]5C[C@H]43`, in assay [2], the outcome was inactive.

As to `CCCC/C=C/[C@@H](NP(=O)(c1ccccc1)c1ccccc1)c1ccccc1OC`, the result in assay [2] was inactive.

For the compound `COC(=O)[C@@H]1C[C@@]1(C)[C@@H](NP(=O)(c1ccccc1)c1ccccc1)c1ccccc1`, the compound was classed as inactive in assay [2].

Turning to `COC(=O)C1(C)C=C2C(=C(C)C(=O)C2C)CN1` (stereo not drawn), the call in [2] was inactive.

`C=C[C@@H]1C[C@@]1(C)[C@@H](NP(=O)(c1ccccc1)c1ccccc1)c1ccccc1`: the call in [2] was inactive.

Consider `c1ccc2ncccc2c1`, for which the result in assay [2] was inactive.

On to `CCN1C[C@@]2(COC)[C@H](O)C[C@H](OC)[C@@]34[C@@H]5C[C@@]6(O)[C@H](OC(=O)c7ccccc7)[C@H]5[C@@](OC(C)=O)([C@H]([C@@H](OC)[C@H]23)[C@H]14)[C@H](O)[C@@H]6OC`, for which the compound was classed as inactive in assay [2].

`COC(=O)[C@H]1C[C@@H]1[C@H](NP(=O)(c1ccccc1)c1ccccc1)c1ccccc1`: in assay [2], the compound was classed as inactive.

Consider `CCCC/C(C)=C/[C@@H](NP(=O)(c1ccccc1)c1ccccc1)c1ccccc1`, for which, in assay [2], the compound was classed as inactive.

Consider `C=C(CC1(CNP(=O)(c2ccccc2)c2ccccc2)CC1)c1ccccc1`, for which the call in assay [2] was inactive.

With `COC(=O)[C@@]1(Cc2ccccc2)[C@H]2c3cc(C(=O)N(C)C)n(C)c3C[C@H]2CN1C(=O)c1ccccc1`, the compound was called inactive in assay [2].

As to `C=C(C)c1ccccc1`, in assay [2], the compound was called inactive.

`O=P(c1ccccc1)(c1ccccc1)N1CC2(CC2)CC(O)(c2ccccc2)C1` (stereo not drawn): the compound was called inactive in assay [2].
